# In PubChem BioAssay:
# Unmarked numbers belong to inactive results. Active and inactive are the calls of the source. Unless noted, no stated cut-off is given here; in the data, active means inhibition above about 42%; inactive means the rest.
# What was measured:
# [1] = StAR promoter reporter inhibitors, counter-screen for LRH-1 inverse agonist project, cell-based, luminescence, high throughput (AID 651611; in the data active means inhibition above about 28%); conditions: StAR promoter luciferase reporter counterscreen, at 3.6 µM, active compounds read high
# [2] = target: Nuclear receptor subfamily 5 group A member 2 (Homo sapiens) (UniProt O00482); test: LRH-1 (NR5A2) inverse agonists, retest, confirmation, cell-based, luminescence (AID 651613); conditions: cell-based LRH-1 luciferase reporter, inverse agonism; at 3.6 µM; active compounds read high;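 further: HEK293T cells co-transfected with LRH-1 and StAR promoter luciferase reporter; 0% = vehicle wells and 100% = parental cells lacking receptor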
# [3] = target: Steroidogenic factor 1 (Homo sapiens) (UniProt Q13285); test: SF1 (NR5A1) inverse agonists, counter-screen for LRH-1 inverse agonist project, cell-based, luminescence, high throughput (AID 651614; in the data active means inhibition above about 44%;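 further: cells cotransfected with StAR promoter reporter and SF1 expression vector; 0% = vehicle on cells with receptor and 100% = vehicle on cells lacking receptor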); conditions: cell-based SF1 luciferase reporter, at 3.6 µM, active compounds read high
# [4] = VP16 transactivation reporter inhibitors, counter-screen for LRH-1 inverse agonist project, cell-based, luminescence, high throughput (AID 651615; in the data active means inhibition above about 33%); conditions: Gal4-VP16 luciferase reporter cells, at 3.6 µM, active compounds read high
# Chain of Nuclear receptor subfamily 5 group A member 2 (Homo sapiens) (O00482 whole entry, looked up): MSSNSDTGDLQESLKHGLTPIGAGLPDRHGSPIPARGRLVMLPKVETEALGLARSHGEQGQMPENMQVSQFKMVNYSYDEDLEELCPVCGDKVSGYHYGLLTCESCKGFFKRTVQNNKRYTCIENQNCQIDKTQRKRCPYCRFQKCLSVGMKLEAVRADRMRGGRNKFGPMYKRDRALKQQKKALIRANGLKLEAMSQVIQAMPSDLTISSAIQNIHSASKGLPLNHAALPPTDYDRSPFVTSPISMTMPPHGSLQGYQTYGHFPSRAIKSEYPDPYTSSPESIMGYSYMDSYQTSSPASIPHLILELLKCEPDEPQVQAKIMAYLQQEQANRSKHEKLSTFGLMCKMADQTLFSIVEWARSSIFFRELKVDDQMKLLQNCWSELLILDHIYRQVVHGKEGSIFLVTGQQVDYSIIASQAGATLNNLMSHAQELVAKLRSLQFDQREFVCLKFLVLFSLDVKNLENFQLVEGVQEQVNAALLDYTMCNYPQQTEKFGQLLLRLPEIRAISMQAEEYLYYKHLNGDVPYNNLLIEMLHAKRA
# Chain of Steroidogenic factor 1 (Homo sapiens) (Q13285 whole entry, looked up, the tested form may be a part): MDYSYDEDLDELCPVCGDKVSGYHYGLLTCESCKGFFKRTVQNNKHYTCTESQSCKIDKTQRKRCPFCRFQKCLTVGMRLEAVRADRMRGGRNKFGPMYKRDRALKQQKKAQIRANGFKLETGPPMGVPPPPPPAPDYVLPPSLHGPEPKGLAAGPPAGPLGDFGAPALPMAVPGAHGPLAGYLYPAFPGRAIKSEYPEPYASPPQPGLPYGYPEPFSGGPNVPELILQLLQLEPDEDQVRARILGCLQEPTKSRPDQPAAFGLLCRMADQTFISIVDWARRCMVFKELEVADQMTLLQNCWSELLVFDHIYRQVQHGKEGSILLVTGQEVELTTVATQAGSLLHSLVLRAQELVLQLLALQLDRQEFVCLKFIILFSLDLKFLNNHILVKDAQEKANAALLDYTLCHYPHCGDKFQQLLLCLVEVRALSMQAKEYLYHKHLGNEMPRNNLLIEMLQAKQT
SMILES,inhibition [1],inhibition [2],inhibition [3],inhibition [4]
Cc1ccc(C(=O)N/N=C\c2ccc([N+](=O)[O-])o2)cn1,24.3%,59% (active),57% (active),0.83%
O=C(CSc1nccc(=O)[nH]1)Nc1ccc(N2CCOCC2)cc1,4.42%,61.3% (active),47.8% (active),-3.99%
COc1ccc(OC)c(NC(=O)c2ccccc2NC(=O)c2ccco2)c1,12.6%,45.3% (active),47.3% (active),-1.48%
CC[n+]1c(/C=C/c2ccc(N(C)C)cc2)ccc2ccccc21,71.9% (active),103% (active),86.6% (active),85% (active)
COc1ccc(-c2cnc3c(NC=O)cc(-c4ccc(S(C)(=O)=O)cc4)cn23)cc1OC,-4.42%,63% (active),58.1% (active),30.2%
CCc1ccc2oc(C(=O)NCc3ccncc3)c(C)c2c1,-4.67%,53.2% (active),61% (active),6.18%
Cc1ccc(NC(=O)CSc2nc3[nH]c(=O)cc(O)c3s2)c(Br)c1,5.79%,56.3% (active),46.5% (active),-1.62%
Cn1cccc1C(=O)OCC(=O)N1CCN(c2ccccc2)CC1,2.85%,32.7%,35%,-18.1%
CCOc1ccc(NC(=O)CSc2nncc(=O)n2N)cc1,12.1%,64.5% (active),43.6% (active),-9.32%
Cc1cccc(NC(=O)CSc2nnc([C@@H]3CCCN3C(=O)OC(C)(C)C)o2)c1C,33.4% (active),66.2% (active),73.5% (active),-39.9%
COc1cc(C(=O)NN=Cc2ccc(N(C)C)cc2)cc(OC)c1OC,37.3% (active),37.8%,51.1% (active),22.3%
O=C(CCl)Nc1ccc(S(=O)(=O)NC2=NCCCCC2)cc1,41.5% (active),62% (active),61% (active),17.7%
O=C(c1c(F)c(F)c(F)c(F)c1F)N1CCN(c2cccc(C(F)(F)F)c2)CC1,7.83%,49.5% (active),44% (active),11.4%
COc1ccccc1NC(=O)CN1CCN(CC(=O)Nc2ccc(S(N)(=O)=O)cc2)CC1,19.1%,49.8% (active),47.7% (active),-15.6%
COc1ccc(Nc2nc(NCCN3CCOCC3)nc(Nc3ccc(OC)cc3)n2)cc1,-1.42%,42.9% (active),38.6%,0.52%
O=C(COC(=O)Cn1[nH]c(=O)c2ccccc2c1=O)NNC(=O)c1ccc(Br)cc1,27.8% (active),32.1%,35.8%,-7.59%
O=C1CCN(CCCN2CCC(=O)N(Cc3ccccc3)C2=S)C(=S)N1Cc1ccccc1,-8.81%,27.2%,28.5%,-0.72%
Cc1cc2oc(=O)cc(-c3ccccc3)c2c(C)c1-c1ccc(C#N)cc1,4.09%,69% (active),62.7% (active),13.8%
COc1ccc(C(=O)Nc2cnccn2)cc1[N+](=O)[O-],-2.94%,35.3%,26.4%,4.88%
NC(=S)N/N=C/c1ccc([N+](=O)[O-])cc1,6.27%,42.7% (active),39.8%,-3.22%
Cc1no[n+]([O-])c1COc1ccccc1/C=N/n1nnnc1N,7.3%,48.8% (active),43% (active),-13.9%
Cc1cc(C)c2c(=O)[nH]c(SCC(=O)Nc3ccc(Br)cc3)nc2n1,9.16%,47.8% (active),30.6%,-6.94%
COc1ccc(NC(=O)COC(=O)c2c(-c3ccccc3)noc2C)cc1,15.3%,63% (active),66.1% (active),-5.04%
COC(=O)c1ccc(NC(=O)CSC2=NCCN2)cc1,-0.27%,54.5% (active),43.8% (active),4.09%
